Experimental findings from the supplement of paper PMC6555819 are described below.

In this assay the test system is FXR:RXRa (NR concentration 270 nM, RXRa partner concentration 90 nM). The experiment in a line: PBM binding z-score (relative to random genomic background probes); higher = stronger binding; sequences stand for … in GC…GCGATTGACAGCGTAGAATGAAGG
Put shortly:
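Antibodies against each partner of ligand-free nuclear receptor dimers (one per run) detected binding on custom Agilent 4×180K protein-binding microarrays after 1 h incubation. The double-stranded probes had 34-nt variable regions carrying direct-repeat seeds, single-nucleotide variants, half-site ablations and random human genomic background sequences. Binding z-scores, from regression-normalized fluorescence, use the random background probes as reference.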
Sequence ATATGTAGGTTAAGGGTCAGTCAGGTTGGTTCGC gave a PBM binding z-score of 3.7.
The value for TTACCAAGGTGAAAGGGCGTTGATGCACGCCTTG was 1.12.
On to CGTCAAAGTTCGACTAAGGTAACGTAAAGCACGC, for which the PBM binding z-score worked out at 1.87.
Next, CAAACTAGGGCAAGGTCAAAGTCGGTTTGTGCCA: 5.18; ACTATTAGTTGACTTACGGCAACCGATACGACGC: 0.213.
CCGACTGGGGCATAAGGTTACTATAAGCCAGCCC displayed a PBM binding z-score of 0.52.
GCAGACAGGTGAAACGCAGGGAACTCAGGGTGGC: the PBM binding z-score was -0.391.
Next, TAGCCTACGTCATGCGGGCCAGTATAGTGTCGGC: -0.993; CCTACTGGGCCACGGTCATTGATCAGTCAAAGCA: -0.282.
Next, CGAACTAGGTCAAGGACAGTGATTCTCCGCACGC: 3.46.
Next, CCAGACAGGTGAAAGATAACTCAGTCTGGTACGC: -0.034; TATACAGGGTCAAAGGCCAGGGTACGAATGTCGA: 6.87; CCTAGTTGGTCAAGGTCACAAACGCTATAGGTAC: 3.97.
CGTCCAAGGTCAGAGAGGTCAGGGAATGCCGAGT gave a PBM binding z-score of 6.63.
The value for GCCTACGGGTCAAAGGTTATAGCATGAATAGAAT was 7.04.
Next, GGCACGAGGGCAAAGTTGATAGCATCTGTCGACG: 1.44; GCAGACAGGTGAAACGCAGGTAAATCAGGGTGGC: -0.326.
For TCTAGTTGGTCACGGAGGTGACACACGACGGGTA, the PBM binding z-score was determined as 1.04.
CAAGACAGGTGAGAAGGTAACTCAGCCTCGATTA came in with a PBM binding z-score of 0.353.
The value for TCGAGTAGGTTAGTCGGGGCATTAAGCCAACATA was -0.0253; that for CTACCAAGGTGAAAAAGGTCGTTGATTACTATTC was 1.22; that for ACTAGCAGGCCAAGTTTGGGTCAGTCAAACAAAG was 0.028.
